The values that follow come from PubChem BioAssay AID1014 (NMMLSC, 2008).

The source made the active and inactive calls. Rule as the data show it: active = inhibition of mean fluorescence above about 33%; inactive = the rest.

This experiment can be described thus: quorum sensing inhibitors in bacterial reporter, SAR follow-up, flow cytometry, SAR analogs (AID 1014).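 Also: Staphylococcus aureus RN6390 with RNAIII-GFP reporter stimulated by AIP; bacteria incubated with compound for 3 hours at 37 °C.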 The conditions noted are these: at 20 µM, stronger effect = higher value; inhibition of percent positive cells: flow cytometry fluorescence, measured here: percent reporter-positive cells. On the technique in general: Flow cytometry measures light scatter and fluorescence of single cells or particles in a stream.
With `Cc1ccc(S(=O)(=O)c2nnn3c2nc(Nc2ccc(Oc4ccccc4)cc2)c2cc(Cl)ccc23)cc1`, the inhibition of percent positive cells was -0.5% and the inhibition of mean fluorescence is -19.1% (inactive).
Turning to `N#Cc1c(NC(=O)c2cc3ccccc3c(=O)o2)sc2c1CCCCCC2`, the inhibition of mean fluorescence is -18.3% (inactive) and the inhibition of percent positive cells came out at 0.2%.
Regarding `O=C(NCC(c1cccnc1)N1CCOCC1)c1cccc(Cl)c1` (configuration not stated), the inhibition of mean fluorescence is -6.2% (inactive) and the inhibition of percent positive cells is 0.6%.
Consider `O=C(NCC(c1cccnc1)N1CCN(c2ccc(F)cc2)CC1)C1CCCCC1` (configuration not stated), for which the inhibition of percent positive cells was 0.5% and the inhibition of mean fluorescence was -37% (inactive).
On the same counts, the results for `N#Cc1c(NC(=O)CCN2C(=O)c3ccccc3C2=O)oc(-c2ccccc2)c1-c1ccccc1` are -0.3% and 19.7% (inactive).
In the case of `O=C(NCC(c1cccnc1)N1CCN(c2ccc(F)cc2)CC1)c1ccccc1F` (configuration not stated), the inhibition of percent positive cells came to 0.3% and the inhibition of mean fluorescence is -2.2% (inactive).
`O=C(O)c1sc2ccccc2c1Nc1ccccc1`: the inhibition of mean fluorescence was -2.8% (inactive) and the inhibition of percent positive cells was found to be 0.6%.
In the case of `O=C(Nc1ccc2c(c1)OCCO2)C(c1ccc(F)cc1)N1CCCCC1` (configuration not stated), the inhibition of percent positive cells is -0.6% and the inhibition of mean fluorescence was 12.6% (inactive).
Turning to `COc1ccc(OC)c(C(=O)c2coc3ccc(O)cc23)c1`, the inhibition of percent positive cells was 0% and the inhibition of mean fluorescence is -21.9% (inactive).
Regarding `O=C(NCC(c1cccnc1)N1CCN(c2ccc(F)cc2)CC1)c1cccs1` (configuration not stated), the inhibition of percent positive cells is -0.3% and the inhibition of mean fluorescence was 20.1% (inactive).
Take `COc1ccc(Nc2nc3c(S(=O)(=O)c4ccccc4)nnn3c3ccccc23)cc1`: the inhibition of percent positive cells is -0.4% and the inhibition of mean fluorescence is -5.6% (inactive).
For `O=C(NCC(c1cccnc1)N1CCc2ccccc21)c1cccc(Br)c1` (configuration not stated), the inhibition of mean fluorescence is 29.6% (inactive) and the inhibition of percent positive cells amounted to 0.1%.
Regarding `Cc1ccc(Nc2nc3c(S(=O)(=O)c4ccccc4)nnn3c3ccccc23)cc1`, the inhibition of percent positive cells was determined as 0.4% and the inhibition of mean fluorescence is -19% (inactive).
With `CC1CCN(C(C(=O)NC2CCCCC2)c2cc3c(cc2[N+](=O)[O-])OCO3)CC1` (configuration not stated), the inhibition of mean fluorescence is 6% (inactive) and the inhibition of percent positive cells was found to be 0.7%.
On the same counts, the results for `O=C(O)c1ccccc1Nc1nc(N2CCCC2)nc(N2CCCC2)n1` are 10.8% (inactive) and -0.3%.
`O=C(NCCN1CCN(c2ccccc2)CC1)c1cccc(Cl)c1`: the inhibition of mean fluorescence is -5.6% (inactive) and the inhibition of percent positive cells is 0%.
On to `CC(C)c1ccc(NC(=O)C(c2cc3c(cc2[N+](=O)[O-])OCO3)N2CCC(Cc3ccccc3)CC2)cc1` (configuration not stated), for which the inhibition of mean fluorescence is -12% (inactive) and the inhibition of percent positive cells was -0.4%.
`COc1ccc(NC(=O)C(c2cc3c(cc2[N+](=O)[O-])OCO3)N2CCCC(C)C2)cc1` (configuration not stated): the inhibition of percent positive cells was -0.9% and the inhibition of mean fluorescence was 29.6% (inactive).
As for `CC(=O)c1cc2c(O)c(O)ccc2o1`, the inhibition of percent positive cells was -0.1% and the inhibition of mean fluorescence is 17.9% (inactive).
On the same counts, the results for `COc1cc(Nc2cc(C)nc3nc(C)nn23)c(C(=O)O)cc1OC` are 0.5% and -11.6% (inactive).
With `CCc1c(C(=O)c2ccccc2)oc2c(C)c3oc(=O)cc(C)c3cc12`, the inhibition of mean fluorescence is -0.6% (inactive) and the inhibition of percent positive cells was -1.3%.
Consider `COc1ccc(S(=O)(=O)c2n[nH]n3c2nc(=O)c2ccccc23)cc1`, for which the inhibition of mean fluorescence was 34.1% (active) and the inhibition of percent positive cells is -1.8%.
In the same order, the values of `COc1c(F)c(F)c(C(=O)O)c(Nc2ccccc2C)c1F` are 9.6% (inactive) and -0.2%.
As to `CCOC(=O)c1c(C)oc2cc(Br)c(O)c(C=O)c12`, the inhibition of mean fluorescence was -4.5% (inactive) and the inhibition of percent positive cells was determined as 2.9%.
For `CN1CCN(C(=O)C(=O)Nc2ccc3c(c2)OCO3)CC1`, the inhibition of percent positive cells was 0.1% and the inhibition of mean fluorescence is -2.5% (inactive).
`CCOC(=O)C1=C(c2ccccc2)NC(SCC(=O)Nc2sc3c(c2C(=O)OCC)CCCC3)=C(C#N)C1c1ccco1` (configuration not stated): the inhibition of percent positive cells worked out at 0.1% and the inhibition of mean fluorescence was -27.4% (inactive).
As to `CCOC(=O)c1cnc2c(OC)cccc2c1Nc1ccccc1C(=O)O`, the inhibition of mean fluorescence is -42.9% (inactive) and the inhibition of percent positive cells is -1.1%.
On the same counts, the results for `COc1ccc(Nc2ccccc2C(=O)O)cc1` are 0.6% (inactive) and -2.8%.
For the molecule `Cc1cc(C)cc(Nc2nc3c(S(=O)(=O)c4ccccc4)nnn3c3ccccc23)c1`, the inhibition of percent positive cells was 0.1% and the inhibition of mean fluorescence was 0.4% (inactive).
In the same order, the values of `CCc1ccc(S(=O)(=O)c2nnn3c2nc(Nc2ccc(OC)cc2)c2sccc23)cc1` are -0.5% and 5.8% (inactive).
On to `CN1CCN(C(C(=O)NC2CCCCC2)c2cc3c(cc2[N+](=O)[O-])OCO3)CC1` (configuration not stated), for which the inhibition of percent positive cells is -0.4% and the inhibition of mean fluorescence was -5.8% (inactive).
On to `O=C(NCC(c1cccnc1)N1CCc2ccccc2C1)c1ccc(F)c(F)c1` (configuration not stated), for which the inhibition of percent positive cells was -0.1% and the inhibition of mean fluorescence is -6.4% (inactive).
`COc1ccc(Nc2nc3c(S(=O)(=O)c4ccccc4)nnn3c3ccsc23)cc1`: the inhibition of mean fluorescence was -41.7% (inactive) and the inhibition of percent positive cells was 0.3%.
As for `O=C(NCCN1CCN(C(=O)c2cc(F)c(F)cc2Cl)CC1)c1cc(F)c(F)cc1Cl`, the inhibition of percent positive cells is -1.2% and the inhibition of mean fluorescence is -25.7% (inactive).
As for `O=C(Nc1ccc2c(c1)OCO2)C(c1ccc(Cl)cc1)N1CCN(C(=O)c2ccco2)CC1` (configuration not stated), the inhibition of mean fluorescence is 2.2% (inactive) and the inhibition of percent positive cells was -0.3%.
In the same order, the values of `COc1ccc(C(=O)NCC(c2cccnc2)N2CCN(c3ccccc3F)CC2)cc1OC` (configuration not stated) are -7.3% (inactive) and -1.8%.
